# From PubChem
# ALOX12 inh: inhibitors of human 12S-lipoxygenase ALOX12. AID 1671190. purified 12hLO, xylenol orange hydroperoxide absorbance. P18054. 580,000 tested, 1.1% active. Potency, µM (series often up to 108 µM), inactives show at the highest dose activity change, negative = inhibition, usual class: inhibitors; also: % is scaled to controls: 0 for no effect and ±100 for the full control effect
#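 Purified human 12hLO (150 nM final) in 25 mM Hepes, 0.01% Triton X-100, pH 7.0 was preincubated 15 min at room temperature with compound. Then 40 uM arachidonic acid was added, 30 min. Hydroperoxide was read by Fe-XO absorbance ratio 573/405 nm.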
# EPAC2 antagonist: blocks human EPAC2 exchange factor; Q8WZA2; EPAC2 GEF exchange of Rap1B-BODIPY-GDP, fluorescence; Potency, µM (series often up to 114 µM), without a hit: at the highest dose activity, negative = inhibition, actives largely listed as inhibitors; 360,000 tested, 0.18% active; AID 720708; also: % is scaled to controls: 0 for no effect and ±100 for the full control effect; nearly all actives have a fitted effect of over 45% in size
# EPAC1 antagonist: blocks human EPAC1 exchange factor; EPAC1 GEF assay, Rap1b-BODIPY-GDP exchange fluorescence; O95398; 360,000 tested, 0.14% active; Potency, µM (titrated, usually from 115 µM), for the others: top-dose activity change, negative = inhibition, most hits filed as inhibitors; AID 720709;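 also: plate controls were vehicle for no effect and positive control for full effect; nearly all actives have a fitted effect of over 50% in size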
# EPAC1 agonist: agonists of human EPAC1; O95398; EPAC1 agonist qHTS, biochemical assay; response scale: 100% = response to 6.5 mM cAMP; Potency, µM (doses to about 154 µM), for inactives: at the top dose activation, actives largely listed as activators; 360,000 tested, 0.073% active; also: nearly all actives have a fitted effect of over 60% in size
#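 Normalized to 6.5 mM cAMP, activity reflects EPAC1-catalysed release of BODIPY-GDP from Rap1B, followed kinetically over 30 min at 480 nm excitation, 540 nm emission. Reaction contained 100 nM EPAC1, 250 nM Rap1B-BODIPY-GDP, 50 uM GDP.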
# USP1 inh: inhibitors of human USP1/UAF1 deubiquitinase. Potency, µM (titrated, usually from 57.1 µM), inactives show at the top dose activity change, negative = inhibition, actives largely listed as inhibitors. recombinant USP1/UAF1, Ub-Rhodamine cleavage fluorescence. 390,000 tested, 0.23% active. O94782; also: % is scaled to controls: 0 for no effect and ±100 for the full control effect; nearly all actives have a fitted effect of over 60% in size
# Target sequence (O94782 whole entry, looked up): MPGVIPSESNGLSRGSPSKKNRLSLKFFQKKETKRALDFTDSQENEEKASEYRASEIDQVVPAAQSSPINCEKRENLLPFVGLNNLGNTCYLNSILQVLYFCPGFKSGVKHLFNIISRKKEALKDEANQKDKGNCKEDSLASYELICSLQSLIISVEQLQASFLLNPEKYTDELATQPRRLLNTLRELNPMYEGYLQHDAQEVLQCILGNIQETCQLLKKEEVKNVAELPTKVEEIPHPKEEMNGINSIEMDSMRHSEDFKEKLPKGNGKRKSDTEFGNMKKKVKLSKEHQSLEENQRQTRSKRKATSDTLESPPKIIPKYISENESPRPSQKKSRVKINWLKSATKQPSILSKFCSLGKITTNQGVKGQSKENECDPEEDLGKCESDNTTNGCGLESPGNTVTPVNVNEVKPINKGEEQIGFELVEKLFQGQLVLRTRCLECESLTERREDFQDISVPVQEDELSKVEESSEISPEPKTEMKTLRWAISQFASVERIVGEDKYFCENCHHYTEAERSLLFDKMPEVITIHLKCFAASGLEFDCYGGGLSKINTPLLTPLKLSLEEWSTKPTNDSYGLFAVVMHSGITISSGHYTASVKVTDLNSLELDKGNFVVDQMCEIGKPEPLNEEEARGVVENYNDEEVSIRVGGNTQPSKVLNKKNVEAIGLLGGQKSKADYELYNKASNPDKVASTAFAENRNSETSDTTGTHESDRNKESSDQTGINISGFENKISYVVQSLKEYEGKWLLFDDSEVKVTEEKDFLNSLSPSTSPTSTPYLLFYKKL
#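 High-throughput fluorogenic screen: 1nM USP1/UAF1 complex, Ub-Rho substrate 150nM final, 50mM HEPES pH 7.8 with 0.5mM EDTA, 0.1 mg/ml BSA, 1mM TCEP and 0.01% Tween-20.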
# EPAC2 agonist: activates human EPAC2 exchange factor; Q8WZA2; AID 720711; EPAC2 activation, biochemical qHTS; response scale: 100% = 6.5 mM cAMP response; 360,000 tested, 0.079% active; Potency, µM (doses to about 154 µM), without a hit: top-dose activation, hits mostly activators; also: nearly all actives have a fitted effect of over 50% in size
#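 EPAC2 (100 nM) mixed with Rap1B loaded with BODIPY-GDP (250 nM) plus 50 uM unlabeled GDP; compounds pinned in, 5 min RT, then read every 5 min for 30 min (ex 480, em 540 nm). Normalized to cAMP control.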
# Numbers without * were called inactive; ? = inconclusive; nt = not tested or not shown; [ ] = dose if it differs, or a comment. A selection: hits, their analogues and other compounds. The true share with any hit is near 1.3%. Calls follow the shape of the dose curve; as a rule, active = well fitted curve in the direction sought with a large enough effect; inconclusive = small, poorly fitted or top-dose-only effect, or another doubt; inactive = no such curve, though single readings can be large; an effect the other way counts as inactive or inconclusive. Potency is read from the fitted curve at half-maximal effect.
SMILES,ALOX12 inh,EPAC2 antagonist,EPAC1 antagonist,EPAC1 agonist,USP1 inh,EPAC2 agonist
O=c1c2ccccc2sn1-c1ccc(F)cc1,?,-7%,?,-9%,3%,9%
CCOc1ccccc1OCc1nn2c(C3COc4ccccc4O3)nnc2s1 (centres undefined),7.1µM*,nt,nt,nt,nt,nt
O=C(c1ccccc1OCc1nc(-c2ccccc2)no1)N1CCN(Cc2ccccc2)CC1,5%,nt,nt,nt,nt,nt
S=C(Nc1ccccn1)c1ccccn1,4.5µM*,-3%,2%,7%,-12%,6%
C=CCc1cccc(CNc2nc3ccccc3n2C)c1O,32µM*,-14%,-4%,7%,-28%,13%
O=C1OCC(CO)(CO)N=C1NNc1cc(Cl)ccc1Cl,?,-1%,4%,11%,-2%,11%
c1ccc(CCNc2nc(-c3c[nH]c4ccccc34)cs2)cc1,45µM*,nt,nt,nt,nt,nt
COCCn1ncc(N2CCCC(CC(=O)Nc3ccc(Cl)cc3)C2)cc1=O (centres undefined),-2%,nt,nt,nt,nt,nt
C=CCc1cccc(CNc2cnc3ccccc3c2)c1O,7.9µM*,-20%,-18%,0%,-2%,-4%
COC(=O)CCCCCCCCCC[N+]1(C)CCCCC1,?,9%,-4%,11%,-2%,8%
Cc1cnc(CNc2ncncc2-c2ccc(N(C)C)cc2)cn1,-22%,nt,nt,nt,nt,nt
Cc1cc([N+](=O)[O-])ccc1N=Cc1ccc(C#Cc2ccccc2)cc1,-2%,nt,nt,nt,nt,nt
Nc1nc2c(s1)C(c1c(Cl)cccc1Cl)CC(=O)N2 (centres undefined),14µM*,nt,nt,nt,nt,nt
N#CC1=C(N)SC(N)=C(C#N)C1c1cccc(Oc2ccccc2)c1,14µM*,50µM*,-8%,17%,-3%,6%
Cc1nsc(N)c1C(=O)OCc1csc(-c2ccccc2)n1,25µM*,nt,nt,nt,nt,nt
CCCCCCn1c(-c2cccs2)n[nH]c1=S,28µM*,-17%,6%,1%,-28%,-1%
O=C(NC1C2CC3CC(C2)CC1C3)c1ccc(-c2ccc(Br)cc2)o1 (centres undefined),-16%,nt,nt,nt,nt,nt
Fc1ccc(CNCc2ccc(-c3ccccc3F)o2)cc1,-4%,nt,nt,nt,nt,nt
CC1(C)O[C@H]2[C@@H](O1)[C@@H](C(=O)O)O[C@@H]1OC(C)(C)O[C@@H]12,-26%,nt,nt,nt,nt,nt
COc1cccc(C(=O)/C=C/c2ccc(OCC#N)c(OC)c2)c1,-4%,-3%,22µM*,1%,-21%,13%
COc1cc(N=Nc2ccc(Br)cc2)cc(C=O)c1O,3.2µM*,-2%,-6%,-4%,-18%,-11%
COc1cc(-c2nnc(SCC(=O)N3c4ccccc4Sc4ccccc43)o2)cc(OC)c1OC,-22%,-1%,?,9%,-27%,5%
COc1ccc2c(c1)Cc1sc(NC(=O)c3cccc(Cl)c3)nc1-2,0%,nt,nt,nt,?,nt
Oc1cccc(/C=N/N(Cc2ccccc2)c2ccccc2)c1,50µM*,-15%,-13%,-2%,-12%,9%
CCN(CC)CCN(C(=O)c1ccc2c(c1)OCCO2)c1nc2c(Cl)cccc2s1,35µM*,-10%,3%,4%,-12%,16%
SMILES,ALOX12 inh,EPAC2 antagonist,EPAC1 antagonist,EPAC1 agonist,USP1 inh,EPAC2 agonist
COc1ccc(N2CC(C)(NC(C)=O)C2)cc1,-19%[176 µM],nt,nt,nt,nt,nt
Cc1ccc(-c2cc(C(=O)Nc3cccc(C#N)c3)c3ccccc3n2)o1,7.1µM*,nt,nt,nt,nt,nt
Cc1nc2ccccc2cc1C(=O)NCc1ccccc1,98%,6%,4%,2%,-13%,7%
COc1ncccc1-c1nc(-c2c(C)noc2C)cc2cc(C(C)C)oc12,-5%[176 µM],nt,nt,nt,nt,nt
Cc1ccc(/C=N/Nc2nncc(-c3ccccc3)n2)o1,-6%,3%,5%,-4%,-15%,-3%
CC(C)(C)c1cc(N)c(O)c(Cl)c1,18µM*,nt,nt,nt,nt,nt
Cc1ccc(-n2nc3ccc(N)cc3n2)cc1C,45µM*,-8%,-21%,-5%,-17%,4%
Cc1cccc(C(=O)NNC(=S)NC(=O)/C=C/c2cccs2)c1,35µM*,nt,nt,nt,nt,nt
CC1=CC(=O)C(C(=O)/C=C/c2ccc(C)s2)C(=O)O1 (centres undefined),14µM*,nt,nt,nt,nt,nt
CC(C)(C)NC(=S)NC(=O)C12CCC3CC(CC(C3)C1)C2,32µM*,1%,-14%,13%,-5%,14%
COCCNC(=O)Cn1ccc2cc(Cl)ccc21,-6%,nt,nt,nt,nt,nt
COc1cc(NC(=S)N2CCC(C(O)(c3ccccc3)c3ccccc3)CC2)cc(OC)c1,40µM*,-7%,-22%,4%,-25%,7%
Cc1ccc(NC(=O)Cn2c(=O)cc(-c3ccccc3)c3c(C)nn(C)c32)c(Cl)c1,-22%,nt,nt,nt,-29%,nt
CCOC(=O)c1ccc(N2C(=O)C3C(/C=C/c4ccccc4)OC4(C(=O)c5ccccc5C4=O)C3C2=O)cc1 (centres undefined),7%,-2%,100µM*,3%,-4%,14%
C/C=C/c1ccc(O)c(OC)c1,?,2%,-8%,-1%,-5%,6%
COc1ccc(NC(=O)CSc2nc3sc4c(c3c(=O)n2-c2ccc(OC)cc2)CCN(C)C4)cc1,?,71µM*,-6%,6%,-27%,?
Cc1cccc(NC(=O)CN2C(=O)N/C(=C\c3cccn3-c3cccc(C(=O)O)c3)C2=O)c1,45µM*,0%,?,8%,-10%,1%
Cc1noc(C)c1-c1cc2cc(CO)oc2c(NCCN2CCOCC2)n1,-50%[176 µM],nt,nt,nt,nt,nt
Cc1cc(O)c(C(C)C)cc1N=Cc1ccc(N(C)C)cc1,?,6%,11%,1%,32µM*,-3%
CCNc1nc2c(c(=O)n(C)c(=O)n2C)n1CC(O)COc1ccccc1C (centres undefined),-6%,nt,nt,nt,nt,nt
O=C(O)c1ccc(-n2cc(-c3cc4ccccc4oc3=O)[nH]c2=S)cc1,32µM*,21%,8%,-1%,6%,6%
CC(C)n1ncc2cc(NC(=O)c3ccc(Cl)c(S(=O)(=O)N4CCCCC4)c3)cnc21,-10%,nt,nt,nt,nt,nt
COc1ccc(-c2nc(NC(=O)c3cc(OC)c(OC)c(OC)c3)sc2C)cc1,45µM*,nt,nt,nt,nt,nt
